14 molecules from PubChem BioAssay (NCATS) can be followed below.

In experiment [1] the target is Lysosomal acid glucosylceramidase (Homo sapiens) (UniProt P04062). Description: Glucocerebrosidase-p2 (AID 348; in the data active means potency below about 10 µM; further: potency means the concentration at half of the fitted maximal effect). Conditions: purified GBA, blue fluorogenic substrate, 40 min. The gist of the method: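 Compounds titrated from 0.6 nM upwards against 0.2 nM enzyme in pH 5.9 citric acid/KH2PO4, taurocholate, tween-20; blue fluorogenic substrate 80 uM, 40 min room temperature, stopped and read Ex 365/Em 440 for AC50.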

Experiment [2] in a line: AP1 Signaling Pathway (AID 357).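 Further: ME-180 reporter cells stimulated with EGF at its EC50 level; on the % scale 0 is the no-effect control and ±100 the full control effect.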 Conditions: ME-180 AP-1-bla reporter, EGF-induced, beta-lactamase ratio, 5 h; at 7.69 µM (top of the series) unless noted. The gist of the method: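 AP-1-bla ME-180 cells, Opti-MEM + 0.5% dialyzed FBS, plated overnight 37 °C. Cpd titration + EC50 EGF, 5 h 37 °C. CCF4 2.5 h RT; ex 405, em 460/530 ratio → %activity, AC50.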
In experiment [3] the target is Cytochrome P450 1A2 (Homo sapiens) (UniProt P05177). Description: p450-cyp1a2 (AID 410; calls by dose curve; further: potency means the concentration at half of the fitted maximal effect;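 on activity change, negative = inhibition: -100% = full effect of reference inhibitor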). Conditions: recombinant CYP1A2, luciferin-ME demethylation, luminescence; series mostly up to 11.4 µM. The gist of the method: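 Luminescent readout of luciferin formed from Luciferin-ME by human CYP1A2; data normalized against complete inhibition by 57 uM furafylline. Enzyme 20nM, substrate 100uM at Km, 100mM KPO4 buffer, 60 min reaction at room temperature.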

Experiment [4] is described as follows: NFAT Signaling Pathway (AID 444).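 Further: carbachol stimulus at about its EC50 of 1 µM final; on the % scale 0 is the no-effect control and ±100 the full control effect.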 Conditions: Jurkat NFAT-bla M1, carbachol, beta-lactamase ratio, 5 h; at 7.69 µM (top of the series) unless noted. The gist of the method:
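Jurkat cells with NFAT-driven β-lactamase reporter and co-expressed M1 receptor, stimulated with carbachol (final 1 uM, ~EC50), compound titration, 5 h at 37 °C. CCF4 loaded 1 h at RT; 460/530 nm ratio gave %activity and AC50.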

Experiment [5] is described as follows: Stat Signaling Pathway (AID 446).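 Further: ME-180 cervical cancer cells given 40 pM IL-6 alongside compound; SIE-controlled beta-lactamase reporter measured as 460/530 nm FRET emission ratio; on the % scale 0 is the no-effect control and ±100 the full control effect.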 Conditions: ME-180 SIE beta-lactamase reporter, IL-6 stimulated, 5 h; at 7.69 µM (top of the series) unless noted. The gist of the method:
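Screening format detects activators and inhibitors alike: ME-180 SIE-bla cells stimulated at 40 pM IL-6 for 5 hrs with compound, then dual-emission beta-lactamase read at 405 nm excitation.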

For experiment [6], the target named is Glucocorticoid receptor (Homo sapiens) (UniProt P04150). As to the kind of experiment: GR-GFP Redistribution (AID 450;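 active means compounds whose dose series gives a full or clear partial fitted curve of increased nuclear translocation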; further: potency means the concentration at half of the fitted maximal effect). Conditions: U2OS GR-GFP nuclear translocation, laser cytometry, 2 h.
For experiment [7] the target is unchanged. As to the kind of experiment: GR-EFC Redistribution (AID 451; calls by dose curve; further: potency means the concentration at half of the fitted maximal effect). Conditions: CHO-K1 GR-EFC translocation, beta-gal luminescence, 2 h. The gist of the method:
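CHO-K1 cells expressing nuclear EA and GR-ED fragments of b-gal; compounds titrated up to 46 uM final, 2 h at 37 C. GR nuclear translocation read as complemented b-gal luminescence after 1 h RT detection.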

For experiment [8], the target named is Mitogen-activated protein kinase 10 (Mus musculus) (UniProt Q61831). Description: JNK3 AlphaScreen Assay (AID 530).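 Further: kinase came from lysate of stimulated human HepG2 cells; signal reports phosphorylation of biotinylated GST-cJun 1-79 at Ser73 with 10 µM ATP; on the % scale 0 is the no-effect control and ±100 the full control effect.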 Conditions: JNK3 lysate, c-Jun phosphorylation; series mostly up to 11.4 µM. The gist of the method:
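Pre-activated (IL-1β/TNFα) JNK3 in HepG2 lysates phosphorylates biotin-GST-cJun(1-79), 10 uM ATP; anti-phospho-cJun(Ser73) AlphaScreen read at room temperature, pH 7.6 Tris buffer. Compounds pre-incubated 15 min as titrations.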
A general note: In Alpha technology, singlet oxygen from a donor bead excites a nearby acceptor bead.

Experiment [9] has as its target 3',5'-cyclic-AMP phosphodiesterase 4B (Homo sapiens) (UniProt Q07343). As to the kind of experiment: qHTS Assay for Inhibitors of PDE-IV (AID 607; active means well fitted activation curve with a large enough effect in the main read-out, with a control signal flat, not every such curve was filed as active; further: % of control where 0% means no effect). Conditions: HEK293 ACTOne CNG channel cells, membrane potential fluorescence; series mostly up to 22.9 µM. The gist of the method: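 The readout is membrane depolarisation from a cAMP-sensing CNG channel, detected with a potential dye at ex 535/em 590. Cells were HEK293-derived (endogenous PDE-IV) at 1000 cells/well, titrated up to 22.9 uM final.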

Values without a mark were called inactive. Results filed as inconclusive are left out. Active and inactive are the calls of the source. Unless noted, the call rests on the fitted dose curve; in most records, active means well fitted curve in either direction with a large enough effect (not every such curve was filed as active); inconclusive means small, poorly fitted or top-dose-only effect, or another doubt; inactive means flat fitted curve, though single readings scatter. Bounds are passed on as bounds.

Sequence of 3',5'-cyclic-AMP phosphodiesterase 4B (Homo sapiens) (Q07343 whole entry, looked up): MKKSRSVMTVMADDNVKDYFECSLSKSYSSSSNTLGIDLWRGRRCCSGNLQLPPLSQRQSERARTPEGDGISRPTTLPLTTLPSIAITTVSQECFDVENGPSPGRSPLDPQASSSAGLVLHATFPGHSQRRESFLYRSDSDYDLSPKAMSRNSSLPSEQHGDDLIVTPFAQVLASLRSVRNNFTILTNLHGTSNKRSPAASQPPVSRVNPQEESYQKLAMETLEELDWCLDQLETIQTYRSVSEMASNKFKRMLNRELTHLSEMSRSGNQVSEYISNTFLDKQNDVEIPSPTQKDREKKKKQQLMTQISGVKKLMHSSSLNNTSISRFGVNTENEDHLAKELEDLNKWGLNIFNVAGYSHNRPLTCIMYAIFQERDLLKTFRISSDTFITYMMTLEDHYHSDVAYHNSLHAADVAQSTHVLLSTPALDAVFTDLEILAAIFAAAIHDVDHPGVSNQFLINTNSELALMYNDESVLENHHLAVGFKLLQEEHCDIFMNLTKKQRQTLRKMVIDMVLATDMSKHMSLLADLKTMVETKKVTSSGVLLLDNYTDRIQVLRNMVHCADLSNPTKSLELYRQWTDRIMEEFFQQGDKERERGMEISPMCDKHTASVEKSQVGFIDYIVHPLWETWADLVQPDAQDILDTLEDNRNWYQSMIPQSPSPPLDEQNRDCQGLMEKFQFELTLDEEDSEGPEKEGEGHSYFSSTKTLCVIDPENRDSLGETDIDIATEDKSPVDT
Sequence of Cytochrome P450 1A2 (Homo sapiens) (P05177 whole entry, looked up): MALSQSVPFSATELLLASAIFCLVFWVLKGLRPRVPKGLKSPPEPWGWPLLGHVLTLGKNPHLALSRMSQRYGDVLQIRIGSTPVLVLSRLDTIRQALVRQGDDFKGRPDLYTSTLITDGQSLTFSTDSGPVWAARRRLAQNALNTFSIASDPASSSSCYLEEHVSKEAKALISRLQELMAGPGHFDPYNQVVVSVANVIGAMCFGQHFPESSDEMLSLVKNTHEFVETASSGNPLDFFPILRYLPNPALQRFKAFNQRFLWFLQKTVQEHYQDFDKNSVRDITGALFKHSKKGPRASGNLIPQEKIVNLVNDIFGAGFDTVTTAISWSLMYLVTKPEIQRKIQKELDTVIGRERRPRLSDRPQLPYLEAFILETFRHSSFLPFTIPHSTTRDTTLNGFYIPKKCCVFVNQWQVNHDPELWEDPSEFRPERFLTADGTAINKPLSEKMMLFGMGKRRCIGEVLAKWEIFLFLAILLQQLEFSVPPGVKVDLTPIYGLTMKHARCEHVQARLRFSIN
Sequence of Lysosomal acid glucosylceramidase (Homo sapiens) (P04062 whole entry, looked up): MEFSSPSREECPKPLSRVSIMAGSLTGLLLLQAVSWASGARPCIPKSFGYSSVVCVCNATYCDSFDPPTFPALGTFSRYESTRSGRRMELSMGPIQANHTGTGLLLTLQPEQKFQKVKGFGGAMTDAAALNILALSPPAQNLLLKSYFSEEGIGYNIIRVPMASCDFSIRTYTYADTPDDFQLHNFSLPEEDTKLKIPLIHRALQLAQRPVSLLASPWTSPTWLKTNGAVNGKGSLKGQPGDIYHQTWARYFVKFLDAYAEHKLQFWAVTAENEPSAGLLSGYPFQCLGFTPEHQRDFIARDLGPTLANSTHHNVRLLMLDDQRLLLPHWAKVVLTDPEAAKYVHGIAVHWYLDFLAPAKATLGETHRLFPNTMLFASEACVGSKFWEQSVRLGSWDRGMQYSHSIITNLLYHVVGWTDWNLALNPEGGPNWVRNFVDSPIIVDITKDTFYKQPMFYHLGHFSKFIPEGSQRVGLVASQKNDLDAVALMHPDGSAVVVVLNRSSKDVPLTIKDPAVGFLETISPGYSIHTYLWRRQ
Sequence of Glucocorticoid receptor (Homo sapiens) (P04150 whole entry, looked up): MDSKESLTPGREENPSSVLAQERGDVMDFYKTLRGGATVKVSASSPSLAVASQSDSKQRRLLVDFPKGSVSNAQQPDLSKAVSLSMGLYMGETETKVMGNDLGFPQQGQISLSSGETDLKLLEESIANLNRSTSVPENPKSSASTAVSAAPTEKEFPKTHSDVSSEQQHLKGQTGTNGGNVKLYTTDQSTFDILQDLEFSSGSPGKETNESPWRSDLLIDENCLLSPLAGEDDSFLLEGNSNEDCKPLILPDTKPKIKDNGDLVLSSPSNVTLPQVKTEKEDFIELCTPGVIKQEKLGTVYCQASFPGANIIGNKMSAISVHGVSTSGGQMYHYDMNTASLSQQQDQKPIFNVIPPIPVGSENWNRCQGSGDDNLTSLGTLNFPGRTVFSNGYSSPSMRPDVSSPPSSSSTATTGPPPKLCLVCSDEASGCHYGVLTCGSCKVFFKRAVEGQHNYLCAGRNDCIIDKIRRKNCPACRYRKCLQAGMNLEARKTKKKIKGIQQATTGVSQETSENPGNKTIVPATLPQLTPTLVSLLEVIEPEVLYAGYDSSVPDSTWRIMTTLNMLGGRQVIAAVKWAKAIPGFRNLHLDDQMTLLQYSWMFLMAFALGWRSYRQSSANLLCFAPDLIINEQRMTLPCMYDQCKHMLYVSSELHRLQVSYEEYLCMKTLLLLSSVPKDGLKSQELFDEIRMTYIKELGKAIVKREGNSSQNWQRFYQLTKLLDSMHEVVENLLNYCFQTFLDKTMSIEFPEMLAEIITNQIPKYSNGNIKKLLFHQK

On to `Cc1noc(NC(=O)Nc2ccccc2F)c1C#N`, for which the Potency in [1] was more than 11.4 µM; in [3], 0.794 µM (active); in experiment [6], more than 46 µM; in experiment [7] it was more than 9.22 µM. The activity change, negative = inhibition in [2] was -0.973%; in experiment [4], 11.4%. The activity, negative = inhibition in [5] is -14.1%. The Potency entry in [8] and in experiment [9] was “inactive” in each case.

As to `CC(C)CN=C(N)N=C(N)N`, the values for the Potency in experiment [1], in [6] and in [7] were more than 11.4 µM, more than 46 µM and more than 9.22 µM, respectively. Further, the activity change, negative = inhibition in [2] is 6.14%; in experiment [4], 11.1%. The Potency entry in experiment [3], in experiment [8] and in [9] was “inactive” throughout. The activity, negative = inhibition in experiment [5] is 1.4%.

As for `O=C(O)c1ccc(C(=O)c2ccccc2)c(C(=O)O)c1`, the Potency in experiment [1] is more than 11.4 µM; in experiment [6], more than 46 µM; in experiment [7], more than 9.22 µM. Besides, the activity change, negative = inhibition in experiment [2] was 21.3%; in experiment [3], 3.1% [at 2.29 µM]; in experiment [4], 2.06%. Also, the activity, negative = inhibition in experiment [5] was 5.54%. Besides, the Potency result in experiment [8] and in experiment [9] was “inactive” throughout.

Turning to `O=C(O)c1cccc(C(=O)O)c1S(=O)Cc1ccccc1` (stereo unspecified), the results for the Potency in experiment [1], in experiment [6] and in experiment [7] were more than 11.4 µM, more than 46 µM and more than 9.22 µM, respectively. In addition, the activity change, negative = inhibition in experiment [2] was 5.26%; in [4], 7.39%. In addition, the Potency result in experiment [3], in experiment [8] and in experiment [9] was “inactive” each time. For the same molecule, the activity, negative = inhibition in [5] is 6.2%.

Turning to `CC(=O)N[C@H](Cc1ccc(O)cc1)C(=O)O`, the Potency was more than 11.4 µM in [1], more than 46 µM in experiment [6] and more than 9.22 µM in experiment [7]. The activity change, negative = inhibition was -0.588% in experiment [2] and -3.29% in experiment [4]. Also, the Potency entry in [3], in experiment [8] and in experiment [9] was “inactive” throughout. Further, the activity, negative = inhibition in experiment [5] is -0.609%.

Turning to `O=[N+]([O-])c1ccccc1N=Nc1c(O)[nH]c2ccc(S(=O)(=O)O)cc12`, the Potency is more than 11.4 µM in experiment [1], 1 µM (active) in experiment [3], more than 46 µM in experiment [6] and more than 9.22 µM in [7]. Further, the values for the activity change, negative = inhibition in [2] and in experiment [4] were -1.77% and 11%, respectively. For the same molecule, the activity, negative = inhibition in experiment [5] was -1.49%. In addition, the Potency result in experiment [8] and in experiment [9] was “inactive” each time.

For `O=C(O)[C@H](Cc1cc(I)c(O)c(I)c1)C1CCCCC1`, the Potency in experiment [1] was more than 11.4 µM; in experiment [6], more than 46 µM; in experiment [7] it was more than 9.22 µM. Moreover, the values for the activity change, negative = inhibition in experiment [2], in [3] and in experiment [4] were -29.2%, -8.8% [at 2.29 µM] and 1.46%, respectively. The activity, negative = inhibition in experiment [5] was -16%. Further, the Potency entry in experiment [8] and in experiment [9] was “inactive” in each case.

For `CCSC[C@@H](N)C(=O)O`, the Potency in [1] is more than 11.4 µM; in experiment [6], more than 46 µM; in [7], more than 9.22 µM. For the same molecule, the activity change, negative = inhibition in experiment [2] was 5.2%; in experiment [3] it was -1.6% [at 2.29 µM]; in experiment [4] it was -9.5%. The activity, negative = inhibition in [5] is 0.221%. Besides, the Potency entry in [8] and in [9] was “inactive” each time.

For the molecule `Cc1ccc(S(=O)(=O)O[C@@H]2[C@H]([C@@H]3COC(C)(C)O3)O[C@H]3OC(C)(C)O[C@@H]32)cc1`, the Potency in [1] is more than 11.4 µM; in [6], more than 46 µM; in experiment [7], more than 9.22 µM. Further, the activity change, negative = inhibition in [2] is 1.73%; in experiment [4] it was 3.01%. In addition, the Potency entry in [3], in experiment [8] and in [9] was “inactive” each time. In addition, in experiment [5], the activity, negative = inhibition was 7.9%.

As to `Nc1nc(SCc2ccccc2Cl)cc(C(=O)O)n1`, the values for the Potency in experiment [1], in experiment [6] and in [7] were more than 11.4 µM, more than 46 µM and more than 9.22 µM, respectively. In addition, the activity change, negative = inhibition was -13.8% in experiment [2], 6.2% [at 2.29 µM] in experiment [3] and 1.52% in [4]. The activity, negative = inhibition in experiment [5] is 4.58%. For the same molecule, the Potency entry in [8] and in experiment [9] was “inactive” throughout.

As to `O=C(O)c1c2c(c(O)c3c1CN(C1CCCCC1)CO3)OCN(C1CCCCC1)C2`, the Potency in experiment [1] was more than 11.4 µM; in experiment [6] it was more than 46 µM; in [7] it was more than 9.22 µM. Also, the activity change, negative = inhibition in experiment [2] was 4.96%; in experiment [4], 29.1%. The Potency result in experiment [3], in experiment [8] and in experiment [9] was “inactive” each time. Also, in experiment [5], the activity, negative = inhibition is 0.651%.

For `O[C@]1(c2ccccc2)c2ccccc2NC2=NCCN21`, the Potency in [1] is more than 11.4 µM; in [6], more than 46 µM; in experiment [7], more than 9.22 µM. In addition, the activity change, negative = inhibition in experiment [2] is 12.3%; in [4], -13.7%. Further, the Potency entry in [3], in [8] and in experiment [9] was “inactive” throughout. For the same molecule, the activity, negative = inhibition in experiment [5] is 4.27%.

`CCCCN(c1ccccc1)c1ncnc2c1cnn2C`: the Potency in experiment [1] is more than 11.4 µM; in experiment [3], 0.631 µM (active); in experiment [6], more than 46 µM; in [7] it was more than 9.22 µM. For the same molecule, the activity change, negative = inhibition in [2] was -1.19%; in [4] it was 12.1%. The activity, negative = inhibition in experiment [5] is 5.06%. Also, the Potency entry in experiment [8] and in experiment [9] was “inactive” each time.

Turning to `O=C(O)C[C@H]1OCC=C2C[N@@+]3([O-])CC[C@]45c6ccccc6N[C@@H]4[C@@H]1[C@H]2C[C@H]53`, the Potency in experiment [1] was more than 11.4 µM; in [6], more than 46 µM; in experiment [7], more than 9.22 µM. Besides, the activity change, negative = inhibition in [2] was 9.8%; in experiment [3] it was -14.3% [at 2.29 µM]; in experiment [4] it was 1.94%. In addition, the activity, negative = inhibition in [5] is 3.39%. In addition, the Potency entry in experiment [8] and in experiment [9] was “inactive” each time.
